The values that follow come from PubChem BioAssay AID1745848 (National Center for Advancing Translational Sciences (NCATS), 2022).

Each structure is given as a SMILES string. Among all 2,100 compounds or so, about 940 (45%) were called active. Another 48% or so got no clear call; they are omitted. The set was probably picked from earlier hits. The list shows a part of the results. Values without a mark were called inactive. Calls come from the whole dose curve; as a rule, active = well fitted inhibition curve with a large enough effect; inconclusive = small, poorly fitted or top-dose-only effect; inactive = no such curve, though single readings can be large or run the other way.
Potency is the fitted concentration of half-maximal effect.

The nature of this assay: Confirmatory qHTS for Inhibitors of ATXN expression.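 For activity change, negative = inhibition: 0% = DMSO vehicle wells and -100% = medium-only wells without cells.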 Note: nearly all actives have a fitted effect of over 65% in size. To be noted: ATXN2-luciferase reporter cells, luminescence, 24 h; series mostly up to 57.5 µM; activity change, negative = inhibition: at the top concentration. From the text:
PI: Daniel Scoles Ph.D. University of Utah School of Medicine, Salt Lake City, Utah MLPCN Grant: NS073009 Spinocerebellar ataxia type 2 (SCA2) is a multisystem neurodegenerative disease caused by a dominantly acting mutation leading to expansion of a polyQ domain in the ataxin-2 protein (ATXN2). SCA2 patients develop progressive ataxia and later lose function in other neuronal systems. Prominent parkinsonian signs develop in some patients. Like many neurodegenerative disorders, no symptomatic or disease-modifying treatments are known. The primary objective of the proposed research is to identify compounds inhibiting ATXN2 expression and to test them for efficacy in SCA2 mouse models. We have developed a cell-based assay paired with an in vivo mouse model using identical luciferase expression constructs. This approach takes advantage of an ATXN2-luciferase transgene, with the luciferase gene flanked by the upstream and downstream portions of the ATXN2 gene. Here we describe a 5-7 dose quantitative high thoroughput screen (qHTS) for compounds lowering ATXN2 expression. We screened the NIH Molecular Libraries Small Molecule Repository (MLSMR) and NCGC's mechanistically annotated (MIPE) and drug repurposing (NPC) collections of compounds for lowering expression of an ATXN2-luciferase reporter in HEK-293 cells. The assay is a multiplexed cell viability assay to ensure target reduction in the absence of cytotoxicity. Secondary qHTS assays included a CMV-luciferase reporter expressed in HEK-293 cells as well as a biochemical assay using recombinant luciferase to detect inhibitors of the reporter enzyme. Compounds that inhibit ATXN2 expression but is not cytotoxic were selected for confirmatory and secondary screens.
PROTOCOL TABLE (as described by Inglese J, Shamu CE and Guy RK. 2007) SEQUENCE No. (e.g., 1, 2, 3, etc.); PARAMETER (e.g., Cells, Incubation, Reagent, etc.); VALUE; DESCRIPTION. 1; Cells; 4 uL; white, solid bottom, 1536-well Greiner assay plate. 2; Incubation; 2 hr; 37 degree C in 5% humidified CO2. 3; Compounds; 23 nL; Kalypsis pintool (Wako USA) equipped with a 1536-well pin head. 4; Incubation; 24 hr; 37 degree C in 5% humidified CO2. 5; Reagent; 1 uL; Gly-Phe-7-Amino-4-trifluoromethylcoumarin. 6; Incubation; 30 min; 37 degree C in 5% humidified CO2. 7; Detection; Fluorescence; ViewLux plate reader (PerkinElmer). 8; Reagent; 3 uL; SteadyGlo luciferase solution (Promega). 9; Incubation; 5 min; room temperature. 10; Detection; Luminescence; ViewLux plate reader (PerkinElmer). NOTES (numbers refer to Sequence numbers above) 1. […] expressing ATXN2-luciferase reporter were suspended in phenol-red free DMEM and dispensed in assay plates using a Multidrop Combi dispenser (Thermo Fisher Scientific). Wells containing medium only were plated on each plate, and values were used to normalize (100% inhibition) in the luciferase and CellTiter-Fluor assays. 2. Assay plates were incubated. Evaporation was prevented by covering assay plates with metal lids containing holes to allow gas diffusion. 3. Compounds were added in a dose response manner with the final concentrations of 57, 11.4, 2.28, 0.46, 0.091, 0.018, 0.0037 uM. Vehicle-only plates, with DMSO being pin-transferred to columns 5-48, were inserted uniformly at the beginning and the end of each library to monitor and record any shifts in assay performance. 5. 125 uM Gly-Phe-7-Amino-4-trifluoromethylcoumarin (MP Biomedicals) working concentration was used at a final concentration of 25 uM. 7. To assess cell viability; the assay plates were read using the ViewLux high-throughput CCD imager (PerkinElmer), wherein single end-point fluorescence measurement was acquired (excitation 405/10; emission 540/25 nm). 8. Detection reagent SteadyGlo Luciferase (Promega) was added to the assay plate. 10. Luminescence is then measured on the ViewLux imager equipped with a clear emission filter using a 2 sec exposure. […]
Turning to `CCCCCCC(=O)N/N=C/c1c(O)n(CCCC)c(=S)[nH]c1=O`, the Potency is 15.8 µM (active).

Regarding `COc1ccc(CC2NCC(O)C2OC(C)=O)cc1` (stereo unspecified), the Potency was 0.224 µM (active). `Cc1cc(N(CCCl)CCCl)ccc1C=NNC(=O)c1cccnc1`: the Potency was 1.58 µM (active). For `CN1C2CCC1/C(=C/c1ccccn1)C(=O)/C2=C\c1ccccn1`, the Potency is 0.398 µM (active). On the same count and under the same terms, the figure for `COc1ccc(CC2C(=O)NC(C)C(=O)N(C)C3C(=O)N(C)C(Cc4ccc(O)c(c4)Oc4ccc(cc4)C3O)C(=O)NC(C)C(=O)NC(C)C(=O)N2C)cc1` (stereo unspecified) is 0.316 µM (active). As to `COC1C(O)C(C)OC(OC2C(Oc3cccc4c(O)c5c(=O)oc6ccc(C)c7c(=O)oc(c34)c5c67)OC(C)C(O)C2O)C1O` (stereo unspecified), the activity change, negative = inhibition was -5.87% [at 11.5 µM]. On to `CC[C@@]1(O)C(=O)OCc2c1cc1n(c2=O)Cc2cc3c(NC(=O)CN)cccc3nc2-1`, for which the Potency was 0.112 µM (active).

As to `CCC(C)N1C(=O)/C(=C\c2cnc(N(C)C)nc2)C(=O)NC1=S` (stereo unspecified), the “activity change, negative = inhibition” value was -13.2%.

For `COc1ccc(N=Cc2c(O)n(-c3ccc(C)cc3)c(=O)[nH]c2=O)cc1`, the “activity change, negative = inhibition” value was -15.9%.

`CC12CCC(O)CC1CCC1C2CCC2(C)C(C3=CC(=O)OC3)C(O)CC12O` (stereo unspecified): the Potency was 3.16 µM (active). Still for that read-out and setting: the figure for `CCC(C)(O)C(=O)OC1C(=O)OC2CC3C(C)=CC(=O)C(O)C3(C)C3C4(O)OCC23C1C(C)C4O` (stereo unspecified) is 0.251 µM (active); for `C[C@]12CC[C@H](O)C[C@H]1CC[C@@H]1C2CC[C@]2(C)[C@@H](C3=CC(=O)OC3)[C@@H](O)C[C@]12O` (stereo partly specified) it is 0.355 µM (active); for `CC(=O)OC1CC2(O)C3CCC4CC(O)CCC4(C)C3CCC2(C)C1C1=CC(=O)OC1` (stereo unspecified) it is 0.316 µM (active). The same measure, in the same setting: under `O=C(NN=Cc1ccc(N(CCCl)CCCl)cc1)c1cc(=O)[nH]c(=O)[nH]1` stands 3.16 µM (active). Consider `COc1cc(C(=O)NN=Cc2ccc(N(CCCl)CCCl)cc2)cc(OC)c1OC`, for which the Potency was 8.91 µM (active). On to `CC(C)c1oc(=O)cc2c1[C@@H](O)[C@H]1OC(=O)[C@@]3(C)CC[C@@H](O)[C@@]2(C)C13` (stereo partly specified), for which the Potency was 3.16 µM (active). Same read-out and setting: under `Cc1ccc(N2C(=O)NC(=O)/C(=C/C=C/c3ccco3)C2=O)cc1` stands 2.82 µM (active); under `NC(=O)c1c(Br)n(C2OC(CO)C(O)C2O)c2ncnc(N)c12` (stereo unspecified), 1.58 µM (active); under `CCCCCCC(=O)N/N=C/c1c(O)n(CCc2ccccc2)c(=O)[nH]c1=O`, 12.6 µM (active).

In the case of `N#Cc1ncc(N=Cc2ccc(N(CCCl)CCCl)cc2)s1`, the Potency is 2 µM (active). On the same count and under the same terms, the figure for `COc1cccc(C(c2nnnn2-c2ccc3c(c2)OCCO3)N2CCC(n3c(=O)[nH]c4ccccc43)CC2)c1OC` (stereo unspecified) is 3.55 µM (active); for `O=[N+]([O-])c1oc2ccc3ccccc3c2c1CCO` it is 14.1 µM (active). The same measure, in the same setting: the figure for `CC1CC(C)CC(C)C(O)C(C#N)=CC=CCC(C2CCCC2C(=O)O)OC(=O)CC(O)C(C)C1` (stereo unspecified) is 0.501 µM (active); for `Cc1cccc(C)c1-n1nnnc1C(c1cc2ccccc2o1)N1CCC(n2c(=O)[nH]c3ccccc32)CC1` (stereo unspecified) it is 3.16 µM (active); for `CCCCC(=O)N/N=C/c1c(O)n(CCC2=CCCCC2)c(=O)[nH]c1=O` it is 15.8 µM (active).

Take `COC1C(O)C(C)OC(OC2CCC3(C)C(CCC4C3C(O)CC3(C)C(C5=CC(=O)OC5)CCC43O)C2)C1O` (stereo unspecified): the Potency is 0.316 µM (active). As to `CN1CN(c2ccccc2)C2(CCN(CCCSc3ccccc3NC(=O)/C=C/c3ccccc3)CC2)C1=O`, the Potency was 28.2 µM (active). Still for that read-out and setting: under `CC1OC(OC2C(O)CC(OC3C(O)CC(OC4CCC5(C)C(CCC6C5CCC5(C)C(C7=CC(=O)OC7)C(O)CC65O)C4)OC3C)OC2C)CC(O)C1O` (stereo unspecified) stands 0.316 µM (active); under `CCC1CN2CCc3cc(OC)c(OC)cc3C2CC1CC1NCCc2c1[nH]c1ccc(O)cc21` (stereo unspecified), 0.0398 µM (active); under `Clc1ccc2[nH]c3c(c2c1)CCNC3`, 3.16 µM (active).

Take `Cc1ccc(/C=C2\C(=O)NC(=S)N(c3ccccc3F)C2=O)s1`: the Potency was 3.16 µM (active). Same read-out and setting: the figure for `O=c1[nH]c2ccccc2n1C1CCN(C(CCc2ccccc2)c2nnnn2C2CCCC2)CC1` (stereo unspecified) is 22.4 µM (active); for `Cc1ccc(N2C(=O)NC(=O)/C(=C\c3cc(C)n(-c4sc5c(c4C#N)CCCC5)c3C)C2=O)cc1` it is 10 µM (active).

For the compound `COc1ccc(C[C@H]2NC[C@H](O)[C@H]2OC(C)=O)cc1`, the Potency was 0.0282 µM (active). As to `O=c1[nH]c2ccccc2n1C1CCN(C(c2cc3ccccc3o2)c2nnnn2-c2ccc3c(c2)OCCO3)CC1` (stereo unspecified), the Potency is 3.16 µM (active). Regarding `CC(C)(C)n1nnnc1C(CCc1ccccc1)N1CCC(n2c(=O)[nH]c3ccccc32)CC1` (stereo unspecified), the Potency is 28.2 µM (active).

As for `CSCCC(c1nnnn1-c1c(C)cccc1C)N1CCC2(CC1)C(=O)NCN2c1ccccc1` (stereo unspecified), the Potency is 35.5 µM (active).

Turning to `COC(=O)c1nc(-c2ccc3c(n2)C(=O)C(N)=C(OC)C3=O)c(N)c(-c2ccc(OC)c(OC)c2O)c1C`, the Potency was 14.1 µM (active). On the same count and under the same terms, under `COc1cccc2c1C(=O)c1c(O)c3c(c(O)c1C2=O)CC(O)(C(C)=NO)CC3OC1CC(N)C(O)C(C)O1` (stereo unspecified) stands 0.708 µM (active).

`O=C1NC2C(=CC(O)C(O)C2O)c2cc3c(cc21)OCO3` (stereo unspecified): the Potency was 0.199 µM (active). Still for that read-out and setting: under `NC(Cc1ccc(Cl)cc1)c1csc(Nc2ccccn2)n1` (stereo unspecified) stands 22.4 µM (active). The same measure, in the same setting: the figure for `CCC1(OC(=O)CN)C(=O)OCc2c1cc1n(c2=O)Cc2cc3ccccc3nc2-1` (stereo unspecified) is 0.0398 µM (active). On the same count and under the same terms, the figure for `C[C@@H]1O[C@@H](O[C@@H]2C=C3CC[C@@H]4C(CC[C@]5(C)[C@@H](c6ccc(=O)oc6)CC[C@]45O)[C@@]3(C)CC2)[C@H](O)[C@H](O)[C@H]1O` (stereo partly specified) is 0.112 µM (active).

With `CCCCc1ccc2[nH]cc(CCN)c2c1`, the Potency was 3.16 µM (active). On the same count and under the same terms, the figure for `Oc1c(Cl)cccc1Cc1cc(Cl)cc(Cl)c1O` is 15.8 µM (active). Regarding `C[C@H]1[C@@H](OS(=O)(=O)O)C[C@@H]2C[C@H]([C@@H](O)c3cc(=O)[nH]c(=O)[nH]3)NC3=NC[C@H]1N32`, the Potency is 7.94 µM (active).
